Growth data for 13 compounds are collected here from PubChem BioAssay (NCI).

Test systems include SK-MEL-2 melanoma; EKVX NSCLC; SN12C renal; UO-31 renal; TK-10 renal; ACHN renal; CAKI-1 renal; A498 renal; CCRF-CEM leukemia; MOLT-4 leukemia.
Assay in all cases: NCI-60 one-dose screen, 48 h (100 = growth as untreated, 0 = no growth, -100 = all killed)
Common to all, as to conditions: 10 µM unless noted

The panel holds about 83,000 compounds, 20% with a hit somewhere; the sample as a whole holds those more often.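 Growth was measured after 48 h exposure to one concentration of compound in 96-well plates. Values under 10 count as active.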 Values without a mark were called inactive. Active and inactive are the calls of the source.

As to `O=c1[nH]c(=S)[nH]c2nc[nH]c12`, the growth was 117% in the test on SK-MEL-2 melanoma; 97.2% in the test on EKVX NSCLC; 96.2% in the test on SN12C renal; 62.7% with UO-31 renal; 113% with TK-10 renal; 104% in the test on ACHN renal. The growth was 108% in the test on CAKI-1 renal, 93.4% in the test with A498 renal, 106% in the test on CCRF-CEM leukemia and 97.8% in the test on MOLT-4 leukemia.

As to `CC(=O)Oc1ccccc1C(=O)/C=C/c1cccc([N+](=O)[O-])c1`, the growth was 96.2% in the test with SK-MEL-2 melanoma; 75.6% in the test on EKVX NSCLC; 78.9% with SN12C renal; -28.1% (active) with UO-31 renal; 134% with TK-10 renal; 75.3% in the test on ACHN renal. The growth in the test with CAKI-1 renal was 67.6%; in the test on A498 renal, 92.6%; in the test on CCRF-CEM leukemia, 5.04% (active); in the test with MOLT-4 leukemia, 50.8%.

With `NC1=C(C/C(N)=N\O)C(c2ccccc2Cl)c2c(ccc3ccccc23)O1` (stereo not given), the growth with SK-MEL-2 melanoma is 90.4%; with EKVX NSCLC it was 80.9%; in the test with SN12C renal it was 91.3%; with UO-31 renal, 58.6%; in the test on TK-10 renal, 180%; with ACHN renal, 83%. The growth is 49.5% in the test on CAKI-1 renal, 96.8% in the test with A498 renal, 79.8% in the test on CCRF-CEM leukemia and 76% in the test with MOLT-4 leukemia.

Consider `C#CCn1c2c(c3ccccc31)C[C@]1(C)[C@H]3CC[C@@H]4[C@@H]5C(=CCC[C@H]5C(=C)C)CC[C@@]4(C)[C@]3(C)CC[C@H]1C2(C)C`, for which the growth was 104% in the test on SK-MEL-2 melanoma; 99.2% with EKVX NSCLC; 95.6% with SN12C renal; 77.1% with UO-31 renal; 122% with TK-10 renal; 99.2% with ACHN renal. Moreover, the growth is 80.1% with CAKI-1 renal, 111% with A498 renal, 114% in the test with CCRF-CEM leukemia and 99.9% with MOLT-4 leukemia.

For the compound `Cc1cc(C)n(Cc2cc(C(C)(C)C)cc(C(C)(C)C)c2)c(=O)c1C#N`, the growth in the test with SK-MEL-2 melanoma was 107%; with EKVX NSCLC, 75.2%; with SN12C renal it was 90%; with UO-31 renal, 80.5%; in the test with TK-10 renal, 107%; in the test with ACHN renal, 98.4%. Further, the growth with CAKI-1 renal was 104%; in the test with A498 renal, 97%; in the test on CCRF-CEM leukemia it was 87.9%; with MOLT-4 leukemia, 76.6%.

Consider `COc1cccc(-c2nn(-c3ccccc3)cc2-c2ccnc(NCCNS(=O)(=O)c3ccccc3)c2)c1`, for which the growth was 21% with SK-MEL-2 melanoma; 47.2% in the test with EKVX NSCLC; 36.1% in the test on SN12C renal; 14.5% in the test on UO-31 renal; 43.8% with TK-10 renal; 28.9% in the test on ACHN renal. Besides, the growth was 43.7% in the test with CAKI-1 renal, 47.7% in the test with A498 renal, 12.2% in the test with CCRF-CEM leukemia and 12.8% in the test on MOLT-4 leukemia.

`CCc1nnc(NC(=O)c2ccoc2COc2ccccc2)s1`: the growth with SK-MEL-2 melanoma is 54.3%; with EKVX NSCLC, 58.2%; in the test on SN12C renal, 55.7%; in the test on UO-31 renal, 60.7%; in the test with TK-10 renal, 108%; in the test with ACHN renal it was 64.8%. The growth in the test on CAKI-1 renal is 41.9%; in the test with A498 renal, 59.2%; in the test with CCRF-CEM leukemia, 39.3%; in the test with MOLT-4 leukemia, 25.3%.

Regarding `Brc1ccc(Cn2nnnc2-c2ccn(-c3ccccc3)n2)cc1`, the growth in the test on SK-MEL-2 melanoma was 63.5%; in the test on EKVX NSCLC, 69.8%; in the test on SN12C renal it was 68.5%; with UO-31 renal, 69.2%; in the test on TK-10 renal it was 77.6%; in the test on ACHN renal, 70.7%. Further, the growth in the test with CAKI-1 renal is 58.2%; with A498 renal it was 52.5%; in the test on CCRF-CEM leukemia, 56.7%; in the test on MOLT-4 leukemia, 52.4%.

Regarding `Cn1c(=O)c2c(ncn2CCC(=O)Nc2ccc(F)cc2)n(C)c1=O`, the growth is 104% with SK-MEL-2 melanoma; 101% in the test on EKVX NSCLC; 105% in the test on SN12C renal; 90% in the test with UO-31 renal; 95% in the test with TK-10 renal; 110% in the test with ACHN renal. Moreover, the growth is 92.9% in the test with CAKI-1 renal, 103% with A498 renal, 97.5% in the test with CCRF-CEM leukemia and 101% in the test on MOLT-4 leukemia.

On to `CC1c2ccccc2N(S(=O)(=O)c2ccccc2)C1C` (stereo not given), for which the growth is 76.5% with SK-MEL-2 melanoma; 92.5% in the test on EKVX NSCLC; 105% in the test with SN12C renal; 75.7% with UO-31 renal; 100% in the test with TK-10 renal; 93.6% in the test on ACHN renal. For the same compound, the growth in the test on CAKI-1 renal was 74.5%; in the test on A498 renal, 104%; with CCRF-CEM leukemia, 78.2%; with MOLT-4 leukemia it was 75.1%.

`O=C1/C(=C\c2ccc(Br)o2)SC(=S)N1CCc1ccc(O)cc1`: the growth is 103% in the test on SK-MEL-2 melanoma; 81.4% in the test with EKVX NSCLC; 86.9% in the test on SN12C renal; -48.4% (active) in the test on UO-31 renal; 92.8% with TK-10 renal; 49.8% with ACHN renal. Besides, the growth is 27.8% in the test on CAKI-1 renal, 108% with A498 renal, 21.8% in the test with CCRF-CEM leukemia and 64.3% in the test on MOLT-4 leukemia.

For the compound `O=S(=O)(NCCNc1cc(-c2cn(-c3ccccc3)nc2-c2cccc(O)c2)ccn1)c1cccc(F)c1`, the growth was 53.1% with SK-MEL-2 melanoma; 46.6% in the test on EKVX NSCLC; 50.4% with SN12C renal; 23.5% in the test with UO-31 renal; 56% in the test with TK-10 renal; 36.3% in the test with ACHN renal. Further, the growth with CAKI-1 renal was 44.3%; in the test with A498 renal it was 57.4%; in the test with CCRF-CEM leukemia, 18.7%; in the test on MOLT-4 leukemia, 18.5%.

In the case of `CC1(C)CC[C@]2(C(=O)Nc3ccccn3)CC[C@]3(C)C(=CC[C@@H]4[C@@]5(C)C/C(=C/c6ccncc6)C(=O)C(C)(C)[C@@H]5CC[C@]43C)[C@@H]2C1`, the growth with SK-MEL-2 melanoma was 63.3%; in the test with EKVX NSCLC it was 39.3%; with SN12C renal it was 34.4%; in the test with UO-31 renal, 36.9%; with TK-10 renal, 77.4%; in the test with ACHN renal, -11.9% (active). In addition, the growth in the test with CAKI-1 renal was 40.4%; in the test on A498 renal, -17.2% (active); in the test with CCRF-CEM leukemia it was 25.4%; in the test on MOLT-4 leukemia, 11.6%.
